These results are taken from PubChem BioAssay (NCATS).

Experiment [1] in a line: qHTS for identification of novel therapeutic agents for treatment of microphthalmiaassociated transcription factor (MiT) renal cell carcinoma (RCC) (AID 1963991; calls by dose curve; further: potency means the concentration at half of the fitted maximal effect). As to conditions: CellTiter-Glo, 48 h; for z-score: stronger effect = lower value; for Potency: active = Z-AUC below -0.8 in all three lines. The method in brief: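 Viability of three TFE3-fusion renal carcinoma lines measured by CellTiter-Glo after 48 h treatment with each of 1912 compounds at 11 concentrations. Responses scaled between DMSO (100%) and empty wells (0%) before curve fitting.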
In general terms: qHTS replaces the single test concentration by a dilution series.

The nature of experiment [2]: qHTS profiling for inhibitors of Plasmodium falciparum proliferation (AID 504749).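 Further: 0% = DMSO vehicle and full inhibition = artemisinin control; nearly all actives have a fitted effect of over 60% in size.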 As to conditions: P. falciparum in erythrocytes, SYBR Green DNA, 72 h, at 28.7 µM (top of the series). The method in brief: (§1)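 Each compound contacts P. falciparum-infected red blood cells for 72 h at 37 C; lysis buffer (Tris, EDTA, saponin, Triton X, SYBR Green I) is added and fluorescence measured next morning; values normalized to controls.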

Experiment [3] has as its system 3D7. The experiment is described as above. As to conditions: P. falciparum in erythrocytes, SYBR Green DNA, 72 h; series mostly up to 28.7 µM. The method, boiled down: as §1
Experiment [4] concerns 7G8. The experiment is described as above. As to conditions: P. falciparum in erythrocytes, SYBR Green DNA, 72 h; series mostly up to 28.7 µM. The method in brief:
as §1

The subject of experiment [5] is AA1029. The experiment is described as above. As to conditions: P. falciparum in erythrocytes, SYBR Green DNA, 72 h; series mostly up to 28.7 µM. The method, boiled down:
as §1

Experiment [6] has as its system AS120. The experiment is described as above. As to conditions: P. falciparum in erythrocytes, SYBR Green DNA, 72 h; series mostly up to 28.7 µM. The method in brief: as §1
Experiment [7] concerns ATS189. Described as above. As to conditions: P. falciparum in erythrocytes, SYBR Green DNA, 72 h; series mostly up to 28.7 µM. The method, boiled down: as §1
Experiment [8] deals with ATS95. Described as above. Conditions: P. falciparum in erythrocytes, SYBR Green DNA, 72 h; series mostly up to 28.7 µM. The method in brief: as §1
Experiment [9] deals with C2A. The description is as above. Conditions: P. falciparum in erythrocytes, SYBR Green DNA, 72 h; series mostly up to 28.7 µM. The method in brief: as §1
For experiment [10], the system named is CP185. Described as above. As to conditions: P. falciparum in erythrocytes, SYBR Green DNA, 72 h; series mostly up to 28.7 µM. The method, boiled down: as §1
The test system of experiment [11] is CP191. The experiment is described as above. As to conditions: P. falciparum in erythrocytes, SYBR Green DNA, 72 h; series mostly up to 28.7 µM. The method, boiled down: as §1
Experiment [12] has as its system CP192. The description is as above. Conditions: P. falciparum in erythrocytes, SYBR Green DNA, 72 h; series mostly up to 28.7 µM. The method in brief: as §1
The subject of experiment [13] is CP194. The experiment is described as above. As to conditions: P. falciparum in erythrocytes, SYBR Green DNA, 72 h; series mostly up to 28.7 µM. The method, boiled down: as §1
In experiment [14] the test system is CP201. The description is as above. As to conditions: P. falciparum in erythrocytes, SYBR Green DNA, 72 h; series mostly up to 28.7 µM. The method, boiled down: as §1
Experiment [15] concerns CP203. Described as above. Conditions: P. falciparum in erythrocytes, SYBR Green DNA, 72 h; series mostly up to 28.7 µM. The method in brief: as §1
Experiment [16] concerns CP211. The experiment is described as above. As to conditions: P. falciparum in erythrocytes, SYBR Green DNA, 72 h; series mostly up to 28.7 µM. The method in brief: as §1
In experiment [17] the test system is CP215. The experiment is described as above. Conditions: P. falciparum in erythrocytes, SYBR Green DNA, 72 h; series mostly up to 28.7 µM. The method in brief:
as §1

The subject of experiment [18] is CP217. The description is as above. As to conditions: P. falciparum in erythrocytes, SYBR Green DNA, 72 h; series mostly up to 28.7 µM. The method, boiled down: as §1
Experiment [19] has as its system CP237. The experiment is described as above. As to conditions: P. falciparum in erythrocytes, SYBR Green DNA, 72 h; series mostly up to 28.7 µM. The method, boiled down: as §1
Where [20] appears, read: TFE3-RCC UOK109 viability, measured here: UOK109 Z-AUC.
Setting [21] is: TFE3-RCC viability, measured here: UOK124 Z-AUC.
Setting [22] is: TFE3-RCC viability, measured here: UOK145 Z-AUC.

Results filed as inconclusive are left out. The source made the active and inactive calls. Unless noted, the call rests on the fitted dose curve; in most records, active means well fitted inhibition curve with a large enough effect; inconclusive means small, poorly fitted or top-dose-only effect; inactive means flat fitted curve, though single readings scatter.

As for `CN[C@H](CC(C)C)C(=O)N[C@H]1C(=O)N[C@@H](CC(N)=O)C(=O)N[C@@H]2C(=O)N[C@H]3C(=O)N[C@H](C(=O)N[C@H](C(=O)O)c4cc(O)cc(O)c4-c4cc3ccc4O)[C@H](O)c3ccc(c(Cl)c3)Oc3cc2cc(c3O[C@@H]2O[C@H](CO)[C@@H](O)[C@H](O)[C@@H]2O[C@H]2C[C@](C)(N)[C@H](O)[C@H](C)O2)Oc2ccc(cc2Cl)[C@H]1O`, the z-score is 0.508 in experiment [1] (setting [20]), 0.868 in experiment [1] (setting [21]) and 0.133 in experiment [1] (setting [22]).

In the case of `CC(C)N1[N]C(=C2C=c3cc(O)ccc3=N2)c2c(N)ncnc21`, the Potency in experiment [1] (TFE3-RCC UOK109 viability) was 1870 nM (active). Besides, the values for the z-score in [1] (setting [20]), in [1] (setting [21]) and in experiment [1] (setting [22]) were -1.06, -1.57 and -0.805, respectively.

For `C=CC(=O)Nc1cccc(Nc2nc(NC3CCC(N(C)C)CC3)nc3c2ncn3C(C)C)c1` (stereo not given), the Potency in [1] (TFE3-RCC UOK109 viability) is 46.9 nM (active). In addition, the z-score in experiment [1] (setting [20]) was -3.03; in experiment [1] (setting [21]), -0.935; in [1] (setting [22]), -1.36.

Consider `CCCCCCCCCCCCCCCC(=O)OC[C@@H](NC(=O)C(Cl)Cl)[C@H](O)c1ccc([N+](=O)[O-])cc1`, for which the z-score in experiment [1] (setting [20]) came out at 1.8; in [1] (setting [21]), 0.082; in [1] (setting [22]), 0.929.

`CCOc1cc2ncc(C#N)c(Nc3ccc(OCc4ccccn4)c(Cl)c3)c2cc1NC(=O)C=CCN(C)C`: in [1] (TFE3-RCC UOK109 viability), the Potency was 16.6 nM (active). Also, the results for the z-score in experiment [1] (setting [20]), in [1] (setting [21]) and in experiment [1] (setting [22]) were -2.6, -0.947 and -1.43, respectively.

As to `OCC(O)C(O)C(O)CO` (stereo not given), the z-score was 0.353 in [1] (setting [20]), 0.172 in [1] (setting [21]) and 0.47 in experiment [1] (setting [22]). For the same compound, the figures for the activity, negative = inhibition in [2] (parasite line A) and in experiment [2] (parasite line B) were 4.99% (inactive) and 7.38% (inactive), respectively. In addition, the Potency entry in [3], in experiment [4], in experiment [5], in [6], in experiment [7] and in experiment [8] was “inactive” each time. Moreover, the Potency entry in experiment [9], in experiment [10], in experiment [11], in [12], in experiment [13] and in experiment [14] was “inactive” throughout. In addition, the Potency result in [15], in [16], in experiment [17], in experiment [18] and in [19] was “inactive” throughout.

In the case of `C#C[C@]1(O)CC[C@@H]2[C@@H]3CCC4=CC(=O)CC[C@@H]4[C@H]3CC[C@@]21CC`, the z-score in experiment [1] (setting [20]) is 0.12; in experiment [1] (setting [21]), -0.0153; in experiment [1] (setting [22]), -0.174.

Consider `CN(N=O)C(=O)N[C@H]1C(O)OC(CO)[C@@H](O)[C@H]1O` (stereo not given in full), for which the z-score is 0.19 in experiment [1] (setting [20]), 0.37 in experiment [1] (setting [21]) and -0.505 in [1] (setting [22]).

`O=C(C=CC=Cc1ccc2c(c1)OCO2)N1CCCCC1`: the z-score in experiment [1] (setting [20]) came out at 0.531; in [1] (setting [21]), 0.306; in experiment [1] (setting [22]), 0.432.

As for `C[C@H]1C[C@H]2[C@@H]3CCC4=CC(=O)C=C[C@]4(C)[C@@H]3C(=O)C[C@]2(C)[C@@]1(O)C(=O)CO`, the z-score in experiment [1] (setting [20]) stood at 0.188; in experiment [1] (setting [21]) it was 0.279; in experiment [1] (setting [22]) it was 1.74.

With `COC(=O)[C@@H]1CC2=CC(=O)CC[C@]2(C)[C@@]23O[C@@H]2C[C@@]2(C)[C@H](CC[C@@]24CCC(=O)O4)[C@@H]13`, the z-score in experiment [1] (setting [20]) was determined as 0.222; in experiment [1] (setting [21]), 0.454; in experiment [1] (setting [22]), 0.45.
